# Results filed as inconclusive are left out. Entries that show only a call come without a potency. A number with no mark means an inactive call. The source made the active and inactive calls. Calls follow the shape of the dose curve; as a rule, active = well fitted curve in the direction sought with a large enough effect in the repeat runs; inconclusive = weak or mixed curves; inactive = no such curve, though single readings can be large; an effect the other way counts as inactive or inconclusive.
# Experiment: qHTS RealTime-Glo MT Cell Viability Assay in HepG2 cells - 40 hour (AID 1224870); also: nearly all actives have a fitted effect of over 50% in size
# Settings: RealTime-Glo luminescence; series mostly up to 76.8 µM
# How it was run: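 HepG2 cells mixed with RealTime-Glo MT reagents (NanoLuc plus cell-permeant prosubstrate) were seeded at 600 cells/well, incubated 5 h at 37 C/5% CO2, then pinned with compounds in DMSO; nonlytic luminescence tracked viability during 40 h treatment.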
# Potency is read from the fitted curve at half-maximal effect.
Structure (SMILES),Potency,"activity change, negative = cytotoxic"
CC1(C)C(=O)N(CO)C(=O)N1CO,inactive,–
CCOC(=O)CN,inactive,–
O=C1OC(=O)c2ccc3c4c(ccc1c24)C(=O)OC3=O,inactive,–
CC(C)=CC1CC(C)CCO1 (centres undefined),inactive,–
CC(C)(C)C1=CC(=O)C=C(C(C)(C)C)C1=O,inactive,–
CCCC(O)C(O)CO (centres undefined),inactive,–
CCCCCCCCCCCCCCNCCO,10.7 µM (active),–
CCOC(=O)COc1ccc(C)cc1,inactive,–
c1ccc(Sc2ccccc2)cc1,inactive,–
COc1cccc(O)c1,inactive,–
Cc1cccc(Br)c1,inactive,–
CCc1cccc(C)c1,inactive,–
Brc1ccccn1,inactive,–
CCOB(OCC)OCC,inactive,–
CC(=O)O[C@@H]1C[C@@H]2CC[C@@]1(C)C2(C)C,inactive,–
Oc1cc2ccccc2cc1O,inactive,–

Structure (SMILES),Potency,"activity change, negative = cytotoxic"
O=C(O)CCCCCCC(=O)O,inactive,–
Cc1ccc(N)cc1O,inactive,–
CCCCCCCCC(C)=O,inactive,–
c1ccc2c(c1)CCC2,inactive,–
Cn1cnc2ncnc(N)c21,inactive,–
Clc1nc2ccccc2s1,inactive,–
CC(=O)c1ccccc1N,inactive,–
CN(C)CCN1CCOCC1,inactive,–
COc1ccc(C#N)cc1,inactive,–
CC(C)=C1CC[C@@H](C)CC1=O,inactive,–
NCCCC(O)(P(=O)(O)O)P(=O)(O)O,inactive,–
OCCC(O)CO (centres undefined),inactive,–
CC(=O)C=O,inactive,–
C=CC(C)C#N (centres undefined),inactive,–
CCC(=O)CC(C)CC (centres undefined),–,-5.05% [at 0.29 µM]

# Experiment: A CellTox Green Cytotoxicity Assay to monitor cytotoxicity in HEK293 cells - 40 hour (AID 1224871); also: nearly all actives have a fitted effect of over 45% in size
# Settings: CellTox Green fluorescence; series mostly up to 76.8 µM
# How it was run: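 Fluorescence intensity, read at 0, 8, 16, 24, 32 and 40 h of compound treatment, reflected dye binding to DNA of dead HEK293 cells; compounds (23 nL, DMSO) were added 5 h after plating cells with reagent.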
Structure (SMILES),Potency,cytotoxicity increase
CCOC(=O)CN,inactive,–
O=C1OC(=O)c2ccc3c4c(ccc1c24)C(=O)OC3=O,inactive,–
CC(C)=CC1CC(C)CCO1 (centres undefined),inactive,–
CCCC(O)C(O)CO (centres undefined),inactive,–
COc1ccccc1C=O,inactive,–
CCCCCCCC(OC)OC,inactive,–
CCCCCCCCCCCCCCNCCO,19 µM (active),–
CCOC(=O)COc1ccc(C)cc1,inactive,–
c1ccc(Sc2ccccc2)cc1,inactive,–
COc1cccc(O)c1,inactive,–
Cc1cccc(Br)c1,inactive,–
CCc1cccc(C)c1,inactive,–
Brc1ccccn1,inactive,–
CCOB(OCC)OCC,inactive,–
CC(=O)O[C@@H]1C[C@@H]2CC[C@@]1(C)C2(C)C,inactive,–
O=C(O)CCCCCCC(=O)O,inactive,–
Cc1ccc(N)cc1O,inactive,–

Structure (SMILES),Potency,cytotoxicity increase
CCCCCCCCC(C)=O,inactive,–
c1ccc2c(c1)CCC2,inactive,–
Cn1cnc2ncnc(N)c21,inactive,–
Clc1nc2ccccc2s1,inactive,–
CC(=O)c1ccccc1N,inactive,–
OCCN1CN(CCO)CN(CCO)C1,inactive,–
OCCCc1cccnc1,inactive,–
CN(C)CCN1CCOCC1,inactive,–
COc1ccc(C#N)cc1,inactive,–
CC(C)=C1CC[C@@H](C)CC1=O,inactive,–
NCCCC(O)(P(=O)(O)O)P(=O)(O)O,inactive,–
OCCC(O)CO (centres undefined),inactive,–
CCOCN(C(=O)CS(=O)(=O)O)c1c(C)cccc1CC,inactive,–
CC(=O)C=O,inactive,–
C=CC(C)C#N (centres undefined),inactive,–
CCC(=O)CC(C)CC (centres undefined),–,5.38% [at 0.29 µM]
